This note sets out measurements from PubChem BioAssay.

Assay [1] relates to Wnt5a (protein binding on small-molecule microarray). In words: Wnt5a binders on small-molecule microarray, primary screen, biophysical, 635/667 nm fluorescence (AID 1142).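 Also: fluorescence read at 667 nm with signal to noise per printed feature.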 As to conditions: 635 nm fluorescence, higher = more signal.
Assay [2] can be described thus: cell viability in Huh7 cells, primary screen, cytotoxicity control for HCV replication inhibitor project, CellTiter-Glo luminescence, basal, 48 h (AID 1143).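 Also: Huh7 hepatoma cells carrying a hepatitis C replication reporter with no stimulus; test concentration not given here.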 As to conditions: Huh7 HCV replicon, higher = more signal, called active from +8 up or from −8 down.
Assay [3] can be described thus: P. aeruginosa biofilm formation inhibitors, primary screen, PAO1 strain, BacTiter-Glo luminescence, LB-PBS (AID 1144). As to conditions: 12 h, higher = more signal.
A short description of assay [4]: CREB reporter modulators without forskolin, primary screen, cell-based, PC12, CRE-LacZ reporter, unstimulated (AID 1145). As to conditions: no forskolin, luminescence, 4.5 h, higher = more signal, called active from +8 up or from −8 down.
The nature of assay [5]: CREB reporter modulators under forskolin, primary screen, cell-based, PC12, CRE-LacZ reporter, forskolin-stimulated (AID 1146).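 Also: PC12 cells with 6xCRE LacZ reporter stimulated by forskolin 10 µM; beta-galactosidase reporter signal reflecting CREB driven transcription.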 As to conditions: luminescence, 4.5 h, higher = more signal, called active from +8 up or from −8 down.
Assay [6] addresses Streptavidin (Streptomyces avidinii) (UniProt P22629). In words: streptavidin binders on small-molecule microarray, primary screen, artefact control for SMM compound annotation, biophysical, 635/667 nm fluorescence (AID 1147).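 Also: signal reflects streptavidin binding to arrayed compounds as a control protein.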 As to conditions: streptavidin binding, higher = more signal.
A short description of assay [7]: small-molecule binders of probe aInhba, primary screen, biochemical, small-molecule microarray, 635/667 nm fluorescence (AID 1148).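 Also: score merges 667nm spot fluorescence with signal-to-noise for antibody binding to printed compounds.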 As to conditions: higher = more signal.
For assay [8], the target named is Torsin-1A (Homo sapiens) (UniProt O14656). In words: torsin A binders from cell lysate, primary screen, small-molecule microarray, wild-type, 635/667 nm (AID 1149). As to conditions: COS7 hTOR1A-WT lysate, 635 nm fluorescence, higher = more signal.
Sequence of Torsin-1A (Homo sapiens) (O14656 whole entry, looked up): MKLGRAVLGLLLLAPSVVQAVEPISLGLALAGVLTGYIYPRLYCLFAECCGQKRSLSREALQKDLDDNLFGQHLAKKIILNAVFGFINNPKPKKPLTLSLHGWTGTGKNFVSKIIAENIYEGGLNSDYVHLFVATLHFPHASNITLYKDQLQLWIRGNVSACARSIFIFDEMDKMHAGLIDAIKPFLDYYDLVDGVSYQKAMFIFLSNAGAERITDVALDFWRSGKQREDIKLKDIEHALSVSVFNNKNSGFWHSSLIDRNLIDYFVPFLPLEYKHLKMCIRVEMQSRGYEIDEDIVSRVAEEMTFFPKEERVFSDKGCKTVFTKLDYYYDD
For assay [9] the target is unchanged. In words: small-molecule binders of mutant TOR1A in lysate, primary screen, cell lysate, small-molecule microarray, COS7 lysate, 635/667 nm fluorescence (AID 1150).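 Also: score pools 667 nm emission and signal to noise measuring lysate protein binding.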 As to conditions: COS7 hTOR1A mutant lysate, 635 nm fluorescence, higher = more signal.
Assay [10] has as its system Sonic hedgehog protein (Shh). Nature of the assay: small-molecule binders of Shh protein, primary screen, biochemical, small-molecule microarray, 635/667 nm fluorescence (AID 1151).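 Also: Shh protein binding to compounds spotted on small-molecule microarray slides; score combines spot fluorescence intensity with signal-to-noise across triplicate slides.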 As to conditions: small-molecule microarray binding, 635 nm fluorescence; higher = more signal.
Assay [11] in a line: E. coli DRC41 culture turbidity changes, primary screen, E. coli filamentation inducer project, strain DRC41, OD650, 48 h (AID 1152).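 Also: E. coli MC1000 strain DRC41 lacking acrAB efflux pump and sulA.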 As to conditions: E. coli DRC41 (acrAB sulA), higher = more signal, called active from +8 up or from −8 down.
Assay [12] in a line: small-molecule binders of probe aLefty1, primary screen, biochemical, small-molecule microarray, 635/667 nm fluorescence (AID 1153).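 Also: score merges spot fluorescence with signal-to-noise ratio from the scanned slide images.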 As to conditions: higher = more signal.
The nature of assay [13]: PSAC antagonists in infected red cells, primary screen, cell-based, P. falciparum Indochina, OD700, 1 h (AID 1154). As to conditions: P. falciparum Indochina infected RBC osmotic lysis, higher = more signal, called active from +8 up or from −8 down.
Assay [14] is described as follows: PSAC antagonists in infected red cells, primary screen, cell-based, P. falciparum Indochina, OD700, 2 h (AID 1155).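 Also: lysis reports solute entry through the parasite surface anion channel PSAC; channel blockers reduce lysis of infected cells.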 As to conditions: P. falciparum Indochina infected erythrocytes, osmotic lysis OD700; higher = more signal, called active from +8 up or from −8 down.
A short description of assay [15]: osmotic lysis modulators in infected erythrocytes, primary screen, PSAC antagonist project, cell-based, P. falciparum Indochina, OD700, 3 h (AID 1156). As to conditions: higher = more signal, called active from +8 up or from −8 down.
Assay [16] in a line: PSAC antagonists in infected red cells, primary screen, cell-based, P. falciparum Indochina, OD700, 18 h (AID 1157). As to conditions: P. falciparum Indochina infected erythrocytes, osmotic lysis OD700, 18 h; higher = more signal, called active from +8 up or from −8 down.
The nature of assay [17]: modulators of S6 phosphorylation in cells, primary screen, cell-based, A549, cytoblot, luminescence, serum-stimulated (AID 1158).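 Also: serum-stimulated A549 lung adenocarcinoma cells; signal is phosphorylated S6 detected by cytoblot immunostaining with HRP secondary.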 As to conditions: A549 phospho-S6 cytoblot, 5 h, higher = more signal.
Assay [18] addresses NADPH oxidase 2 (Homo sapiens) (UniProt P04839). In words: NOX2-dependent H2O2 signal modulators, primary screen, NOX inhibitor project, cell-based, HEK293-NOX2, PMA-stimulated, Amplex Red fluorescence (AID 1159). Also: test concentration not given here. As to conditions: 45 min, higher = more signal, called active from +8 up or from −8 down.
The target in assay [19] is NADPH oxidase 4 (Homo sapiens) (UniProt Q9NPH5). Nature of the assay: NOX4-dependent H2O2 signal modulators, primary screen, NOX inhibitor project, cell-based, HEK293-NOX4, tetracycline-induced, Amplex Red fluorescence (AID 1160). As to conditions: 45 min, higher = more signal, called active from +8 up or from −8 down.
Sequence of NADPH oxidase 4 (Homo sapiens) (Q9NPH5 whole entry, looked up): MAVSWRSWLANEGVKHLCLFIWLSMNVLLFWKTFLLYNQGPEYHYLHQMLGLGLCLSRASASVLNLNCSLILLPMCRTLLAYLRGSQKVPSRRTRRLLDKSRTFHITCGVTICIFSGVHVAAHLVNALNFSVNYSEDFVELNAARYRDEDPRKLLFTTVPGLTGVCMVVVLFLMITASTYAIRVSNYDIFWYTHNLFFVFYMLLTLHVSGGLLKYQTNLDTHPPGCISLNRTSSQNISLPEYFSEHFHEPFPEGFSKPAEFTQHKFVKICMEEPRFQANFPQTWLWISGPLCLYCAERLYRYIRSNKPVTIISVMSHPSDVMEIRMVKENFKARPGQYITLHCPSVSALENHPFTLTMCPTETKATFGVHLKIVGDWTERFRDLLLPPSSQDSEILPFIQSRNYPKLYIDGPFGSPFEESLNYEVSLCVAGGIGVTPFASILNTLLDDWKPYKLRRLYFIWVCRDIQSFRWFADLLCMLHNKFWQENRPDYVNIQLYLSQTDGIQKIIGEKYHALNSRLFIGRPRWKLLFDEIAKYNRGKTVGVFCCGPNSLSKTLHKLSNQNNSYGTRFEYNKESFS
Assay [20] has as its target NADPH oxidase 5 (Homo sapiens) (UniProt Q96PH1). In words: NOX5-dependent H2O2 signal modulators, primary screen, NOX inhibitor project, cell-based, HEK293-NOX5, Amplex Red fluorescence (AID 1161). As to conditions: HEK293-NOX5, ionomycin, 45 min, higher = more signal.

Active and inactive are the calls of the source. Unless noted, no rule for the calls is given here.

Sequence of NADPH oxidase 5 (Homo sapiens) (Q96PH1 whole entry, looked up): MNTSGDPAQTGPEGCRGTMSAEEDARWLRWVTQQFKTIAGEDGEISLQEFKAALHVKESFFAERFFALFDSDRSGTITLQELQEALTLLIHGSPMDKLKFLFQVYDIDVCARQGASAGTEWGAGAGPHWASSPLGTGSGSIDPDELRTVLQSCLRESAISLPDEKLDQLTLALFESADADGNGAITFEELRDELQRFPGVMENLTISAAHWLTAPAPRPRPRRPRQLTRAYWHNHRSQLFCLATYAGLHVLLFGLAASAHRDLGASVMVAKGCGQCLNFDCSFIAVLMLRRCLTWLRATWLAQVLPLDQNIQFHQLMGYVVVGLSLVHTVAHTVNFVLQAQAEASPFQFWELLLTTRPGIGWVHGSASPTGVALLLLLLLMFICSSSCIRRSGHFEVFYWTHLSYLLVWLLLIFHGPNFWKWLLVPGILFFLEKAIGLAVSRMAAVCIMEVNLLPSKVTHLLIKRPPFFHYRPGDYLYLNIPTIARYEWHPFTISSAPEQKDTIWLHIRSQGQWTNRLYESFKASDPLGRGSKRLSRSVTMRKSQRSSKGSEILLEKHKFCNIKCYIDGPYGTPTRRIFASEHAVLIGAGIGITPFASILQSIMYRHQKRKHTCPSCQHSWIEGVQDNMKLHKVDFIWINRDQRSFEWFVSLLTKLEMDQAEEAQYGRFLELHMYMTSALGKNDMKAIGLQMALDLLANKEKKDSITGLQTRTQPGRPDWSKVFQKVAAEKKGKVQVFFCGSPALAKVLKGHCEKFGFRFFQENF
Sequence of NADPH oxidase 2 (Homo sapiens) (P04839 whole entry, looked up): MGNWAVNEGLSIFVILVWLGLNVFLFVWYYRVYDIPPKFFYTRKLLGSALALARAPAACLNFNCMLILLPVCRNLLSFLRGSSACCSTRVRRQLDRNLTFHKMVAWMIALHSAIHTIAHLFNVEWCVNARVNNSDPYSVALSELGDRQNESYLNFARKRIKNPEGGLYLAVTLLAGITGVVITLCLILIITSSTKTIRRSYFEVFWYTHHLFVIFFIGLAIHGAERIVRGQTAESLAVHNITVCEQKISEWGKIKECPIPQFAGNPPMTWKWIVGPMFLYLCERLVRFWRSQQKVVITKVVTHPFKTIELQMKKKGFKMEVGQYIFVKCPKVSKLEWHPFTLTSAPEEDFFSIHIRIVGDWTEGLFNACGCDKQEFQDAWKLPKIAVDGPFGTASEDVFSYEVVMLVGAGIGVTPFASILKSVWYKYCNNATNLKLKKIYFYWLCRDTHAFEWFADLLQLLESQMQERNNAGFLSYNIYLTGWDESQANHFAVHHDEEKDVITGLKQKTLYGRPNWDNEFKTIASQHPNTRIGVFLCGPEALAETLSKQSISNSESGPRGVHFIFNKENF
Sequence of Streptavidin (Streptomyces avidinii) (P22629 whole entry, looked up): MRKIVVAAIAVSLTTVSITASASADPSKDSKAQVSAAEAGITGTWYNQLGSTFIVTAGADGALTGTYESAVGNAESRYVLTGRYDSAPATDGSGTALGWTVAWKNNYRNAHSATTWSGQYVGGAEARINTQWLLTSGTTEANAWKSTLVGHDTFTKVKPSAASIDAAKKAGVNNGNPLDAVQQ

In the case of `CCCNC(=O)[C@@H]1c2ccccc2C(=O)N(Cc2ccccc2OC)[C@H]1c1ccc(CO)cc1`, the composite z-score in [1] was 0.304; in assay [6], 0.867; in [7] it was -0.0066; with Torsin-1A (Homo sapiens) [8] it was -0.3; with Torsin-1A (Homo sapiens) [9], 0.889; in assay [10], 1.52. This molecule also had a composite z-score in assay [12] of -0.0011. The z-score in assay [2] is -0.67 (inactive); in [3], 0.376 (inactive); in assay [4], 0.001 (inactive); in [5] it was -0.312 (inactive); in assay [11] it was 0.0817 (inactive); in assay [13] it was 2.32 (inactive). Moreover, the z-score is 0.117 (inactive) in assay [14]; 0.297 (inactive) in assay [15]; 0.0117 (inactive) in assay [16]; -0.439 in [17]; 0.802 (inactive) in assay [18]; 0.998 (inactive) in [19]. In assay [20], this molecule gave a z-score of 0.686.
Take `O=C1O[C@@H](c2ccccc2)[C@@H](c2ccccc2)N2[C@@H](c3ccccc3OCCO)[C@]3(C(=O)Nc4ccc(C#CC5(O)CCCCCC5)cc43)[C@@H](C(=O)N3CCN(c4ncccn4)CC3)[C@H]12`: the composite z-score in assay [1] turned out to be 0.133; in [6], 0.077; in assay [7] it was 0.0074; with Torsin-1A (Homo sapiens) [8], 0.987; with Torsin-1A (Homo sapiens) [9], 0.808; in assay [10], 1.11. Moreover, in [12], the composite z-score is -0.0141. The z-score was -2.72 (inactive) in [2]; 0.703 (inactive) in [3]; 0.209 (inactive) in assay [4]; 2.96 (inactive) in assay [5]; 0.691 (inactive) in [11]; 1.89 (inactive) in [13]. In addition, the z-score was 1.66 (inactive) in assay [14]; 2.21 (inactive) in assay [15]; 1.18 (inactive) in assay [16]; -0.451 in [17]; 0.814 (inactive) in assay [18]; 0.343 (inactive) in [19]. Moreover, in [20], the z-score was 1.93.
With `COC(=O)[C@@]1(CCC(=O)OC(C)(C)C)N=C(c2ccc(OCCCO)cc2)O[C@H]1c1ccccc1`, the composite z-score was 0.762 in assay [1]; -0.888 in assay [6]; 0.0319 in assay [7]; -0.831 with Torsin-1A (Homo sapiens) [8]; -0.275 with Torsin-1A (Homo sapiens) [9]; 0.443 in assay [10]. The composite z-score in assay [12] is -0.009. Moreover, the z-score was -3.61 (inactive) in assay [2]; -0.24 (inactive) in assay [3]; 2.25 (inactive) in assay [4]; -2.12 (inactive) in [5]; -1.12 (inactive) in assay [11]; 26 (active) in [13]. In addition, the z-score in [14] is 14.9 (active); in [15] it was 2.32 (inactive); in assay [16], 1.89 (inactive); in [17], 0.197; in assay [18], -2.39 (inactive); in assay [19] it was -0.204 (inactive). This molecule also returned a z-score in assay [20] of -2.57.
As to `CN1C(=O)C2C=CC(C(O)c3ccc(F)cc3)N(N(c3ccccc3)c3ccccc3)C2C1=O` (stereo not given), the composite z-score in assay [1] is -0.0512; in assay [6], 0.453; in [7] it was 0.0047; with Torsin-1A (Homo sapiens) [8], -0.182; with Torsin-1A (Homo sapiens) [9], 0.361; in assay [10], -0.647. The composite z-score in assay [12] is -0.483. The z-score in assay [2] was 0.319 (inactive); in assay [3], -0.0417 (inactive); in assay [4], -0.708 (inactive); in assay [5], 0.677 (inactive); in assay [11] it was -1.46 (inactive); in assay [13], 0.362 (inactive). Further, the z-score in assay [14] was 1.27 (inactive); in [15], 0.39 (inactive); in assay [16], 1.17 (inactive); in assay [17], -1.16; in [18] it was -0.948 (inactive); in [19] it was -1.82 (inactive). The z-score in [20] was -1.39.
